From PubChem BioAssay
Shown are actives, neighbours in structure and some others; about 3.4% of the full set was active somewhere.
Gli-Sufu antag = blocks Gli-Sufu signaling in a luciferase reporter; Sufu-KO-LIGHT fibroblasts, Gli luciferase reporter luminescence; inhibition, % at 5 µM; actives 0.74% (n = 340,000);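 active = inhibition above about 55%, limit read from the data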;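 note: 0% = DMSO-treated cells and 100% = wells with medium but no cells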
GAA850 FXN act = increases GAA850 frataxin promoter reporter activity. HEK293 lucGAA850 FXN promoter luciferase reporter, 24 h; percent of 10 µM SAHA response. activation, % at 6 µM. actives 0.56% (n = 360,000). AID 540364;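 active = activation above the average of all compounds screened plus 3 SD, cutoff fixed separately per campaign, cut at about 7.5% in these data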;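 note: 0% = DMSO wells and 100% = 10 µM SAHA wells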
SMARCA2 act = activators of SMARCA2 function | actives 1% (n = 370,000) | activation, % at 9.1 µM | MG213 cells, MMTV-luciferase reporter, dexamethasone, overnight; in the data active = activation above about 7.8%;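 note: 0% = vehicle wells and 100% = reference activator wells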
H9c2 protect = modulators protecting cardiomyocytes from myocardial damage | H9c2 cardiomyocytes, H2O2 injury protection, ATPLite, 2 h | protection from H2O2 cell death, % at 20 µM | actives 0.63% (n = 360,000);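 active = compounds giving at least 50% protection of heart cells from peroxide-induced death in the single-dose screen, raw or plate-pattern-corrected value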;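 note: 0% = DMSO wells with peroxide and 100% = DMSO wells without peroxide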
COUP-TFII inh = inhibitors of human COUP-TFII (NR2F2). HEK293T NGFI-A luciferase reporter, luminescence. AID 686940. inhibition, % at 8.6 µM. P24468. actives 0.7% (n = 370,000);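 active = inhibition above a per-plate cutoff, mean inhibition of test wells between control levels plus 3 SD, cut at about 38% in these data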;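 note: cells cotransfected with COUP-TFII expression vector driving the NGFI-A reporter; 0% = median of COUP-TF2 test wells and 100% = reporter-only cells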
Target sequence (P24468 whole entry, looked up): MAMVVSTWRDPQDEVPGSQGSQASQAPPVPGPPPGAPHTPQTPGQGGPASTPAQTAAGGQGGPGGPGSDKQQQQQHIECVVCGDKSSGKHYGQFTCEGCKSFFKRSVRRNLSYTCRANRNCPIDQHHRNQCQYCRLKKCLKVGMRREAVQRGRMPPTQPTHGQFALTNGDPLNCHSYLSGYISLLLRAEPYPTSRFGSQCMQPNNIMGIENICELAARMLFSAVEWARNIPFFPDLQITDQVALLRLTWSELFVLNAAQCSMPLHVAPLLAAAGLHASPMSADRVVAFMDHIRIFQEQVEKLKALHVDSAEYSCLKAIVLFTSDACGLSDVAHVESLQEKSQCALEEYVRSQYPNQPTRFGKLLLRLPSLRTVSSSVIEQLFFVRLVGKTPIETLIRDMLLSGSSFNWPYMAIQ
GalR3 antag = human GalR3 antagonism; HEK293 GalR3-CNG cAMP membrane potential fluorescence; galR3 body fused to GalR1 C-terminus; actives 0.44% (n = 360,000); inhibition, % at 3 µM; AID 651719; O60755;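 active = inhibition above the screen-wide average plus 3 SD, cut at about 13% in these data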;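 note: forskolin and galanin both at EC90 stimulate the cells; cAMP rise reported by CNG channel membrane potential dye signal; 0% = forskolin plus galanin with DMSO and 100% = forskolin alone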
Target sequence (O60755 1-299 limits assumed): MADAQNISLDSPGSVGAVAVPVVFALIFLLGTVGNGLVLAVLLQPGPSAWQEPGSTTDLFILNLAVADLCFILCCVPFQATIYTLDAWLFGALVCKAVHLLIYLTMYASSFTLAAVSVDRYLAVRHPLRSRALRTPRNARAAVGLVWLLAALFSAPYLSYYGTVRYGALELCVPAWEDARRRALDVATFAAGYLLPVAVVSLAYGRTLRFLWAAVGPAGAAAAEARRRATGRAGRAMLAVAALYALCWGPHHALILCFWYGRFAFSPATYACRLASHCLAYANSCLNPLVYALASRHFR
Gli antag conf = confirmation of Gli-SUFU pathway antagonists. Sufu-KO-LIGHT cells, Gli luciferase reporter, luminescence. inhibition, % at 5 µM. AID 602428. shares compounds with Gli-Sufu antag. actives 40% (n = 2,500);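 active = mean inhibition at 5 µM reaching about 45%, limit read from the data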;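 note: plate controls were DMSO-treated cells for no effect and wells lacking cells for full effect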
SufuKO cytotox = counter-screen for Gli-SUFU antagonists: cytotoxicity. shares compounds with Gli-Sufu antag. Sufu-KO-LIGHT cells cytotoxicity, ATP luminescence. cytotoxicity, % at 5 µM. actives 32% (n = 2,500). AID 651994;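 active = mean cytotoxicity at 5 µM above about 25%, limit read from the data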;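 note: cells exposed to compound overnight for roughly 16 to 18 hours; plate controls were DMSO wells with cells for no effect and medium without cells for full effect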
Wnt3a cs = inhibits Wnt3a reporter, counter-screen for Gli-SUFU antagonists; inhibition, % at 6.25 µM; actives 20% (n = 2,500); Wnt-LIGHT cells, Wnt3a-driven luciferase reporter, luminescence; shares compounds with Gli-Sufu antag;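 active = mean inhibition above about 25%, limit read from the data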
Numbers without * were called inactive.

What do the screens show for `CCn1cc(C(=O)O)c(=O)c2cc(F)c(N3CCN(C(=S)NC(=O)c4ccccc4C)CC3)cc21`?
Gli-Sufu antag: -8.9; GAA850 FXN act: 1.4; SMARCA2 act: -4.2; H9c2 protect: 19.6; COUP-TFII inh: -24.6; GalR3 antag: -2.3

What do the screens show for `CCN(CC)C(=O)c1oc2ccc(S(=O)(=O)N3CCCCCC3)cc2c1C`?
Gli-Sufu antag: 25.3; GAA850 FXN act: 1.0; SMARCA2 act: -3.5; H9c2 protect: -13.0; COUP-TFII inh: 19.9; GalR3 antag: -7.3

How did O=c1cc(N2CCN(c3ccnc4cc(Cl)ccc34)CC2)[nH]c(=O)n1C1CCCCC1 do in these assays?
COUP-TFII inh: 27.4

How did C=CCNCc1ccc(OC)cc1OC do in these assays?
SMARCA2 act: -0.4; COUP-TFII inh: 10.9

Results for COc1ccccc1CP(=O)(c1ccccc1)c1ccccc1 ?
Gli-Sufu antag: -2.3; GAA850 FXN act: -1.2; SMARCA2 act: -1.4; H9c2 protect: 2.3; COUP-TFII inh: -0.4; GalR3 antag: -6.9

Results for Cc1ncc(CO)c(/C=N/NC(=O)c2cc(Br)ccc2O)c1O ?
Gli-Sufu antag: 96.2*; GAA850 FXN act: 0.0; SMARCA2 act: -2.7; H9c2 protect: 50.1*; COUP-TFII inh: 0.1; GalR3 antag: -9.6; Gli antag conf: 9.2; SufuKO cytotox: 21.5; Wnt3a cs: 3.1

Results for O=S(=O)(NCCc1ccccc1)c1ccc(F)cc1 ?
Gli-Sufu antag: 52.0; GAA850 FXN act: 1.6; SMARCA2 act: -3.0; H9c2 protect: -4.7; COUP-TFII inh: 0.2; GalR3 antag: -5.6; Gli antag conf: 36.0; SufuKO cytotox: 24.9; Wnt3a cs: -13.4

Results for COc1ccc(-n2ncc3c(N4CCC(C(N)=O)CC4)ncnc32)cc1 ?
Gli-Sufu antag: -86.9; GAA850 FXN act: 1.2; SMARCA2 act: 5.9; H9c2 protect: -0.6; COUP-TFII inh: -33.2; GalR3 antag: -3.6

Results for COc1ccccc1-n1c(=O)c2c3c(sc2n2c(SC)nnc12)CCC3 ?
Gli-Sufu antag: 52.4; GAA850 FXN act: 1.4; SMARCA2 act: 1.5; H9c2 protect: 14.5; COUP-TFII inh: -0.1; GalR3 antag: 0.0; Gli antag conf: 15.5; SufuKO cytotox: -4.4; Wnt3a cs: 16.8

How did CCOC(=O)c1c(C)n(C)c2ccc(O)c(CN3CCN(C)CC3)c12 do in these assays?
Gli-Sufu antag: 5.6; GAA850 FXN act: -0.8; SMARCA2 act: -1.1; H9c2 protect: 2.8; COUP-TFII inh: -7.3; GalR3 antag: -4.5

How did OC(CN1CCCCC1)CN(c1ccccc1)c1ccccc1 (centres undefined) do in these assays?
Gli-Sufu antag: 12.8; GAA850 FXN act: 1.6; SMARCA2 act: -0.4; H9c2 protect: -24.9; COUP-TFII inh: 0.5; GalR3 antag: -5.1

Results for CN1CCN(NC(=O)c2ccc(Cl)s2)CC1 ?
Gli-Sufu antag: 51.8; GAA850 FXN act: -0.9; SMARCA2 act: -6.2; H9c2 protect: -3.9; COUP-TFII inh: 14.0; GalR3 antag: -2.0; Gli antag conf: 13.6; SufuKO cytotox: 0.0; Wnt3a cs: 15.1

How did CCC[C@H]1NC(=O)[C@H](C)N(C)C(=O)C(C)(C)C(=O)C(C)NC(=O)[C@H](Cc2ccc(OC)cc2)N(C)C(=O)[C@H](C(C)C)N(C)C(=O)CNC(=O)[C@H](CC(C)C)N(C)C(=O)CNC(=O)[C@H]([C@@H](C)CC)OC(=O)[C@H]1C (some centres undefined) do in these assays?
Gli-Sufu antag: 74.8*; Gli antag conf: 89.1*; SufuKO cytotox: 58.3*; Wnt3a cs: 60.9*

How did O=C(NNC(=S)Nc1cccc(Cl)c1)c1ccccc1 do in these assays?
Gli-Sufu antag: 5.5; GAA850 FXN act: 4.9; SMARCA2 act: 3.6; H9c2 protect: 0.8; COUP-TFII inh: -39.9; GalR3 antag: 0.2

Results for Cc1ccc2[nH]c(=O)c(CN(Cc3cccs3)Cc3nnnn3CC3CCCO3)cc2c1 (centres undefined) ?
Gli-Sufu antag: 54.2; GAA850 FXN act: 1.0; SMARCA2 act: -0.9; H9c2 protect: 1.5; COUP-TFII inh: 21.1; GalR3 antag: 2.7; Gli antag conf: 21.1; SufuKO cytotox: 13.7; Wnt3a cs: -16.9

How did CCOc1ncccc1C(=O)N1CCN(c2cc(Cl)ccc2C)CC1 do in these assays?
Gli-Sufu antag: 51.2; GAA850 FXN act: -0.7; SMARCA2 act: -2.3; H9c2 protect: -3.5; COUP-TFII inh: -18.0; GalR3 antag: 0.6; Gli antag conf: 38.1; SufuKO cytotox: 53.6*; Wnt3a cs: -54.8

How did CCc1cc(C(=O)N2CCCC(N3CCN(c4cccc(C(F)(F)F)c4)CC3)C2)n(C)n1 (centres undefined) do in these assays?
Gli-Sufu antag: 55.1*; GAA850 FXN act: 1.9; SMARCA2 act: -1.6; H9c2 protect: -2.2; COUP-TFII inh: 23.9; GalR3 antag: -1.2; Gli antag conf: 30.1; SufuKO cytotox: 16.9; Wnt3a cs: -29.0

What do the screens show for `O=C(/C=C(\Nc1ccccc1)c1ccccc1)c1ccccc1`?
SMARCA2 act: 2.0; COUP-TFII inh: -30.3; GalR3 antag: 1.3

How did O=C(CC(c1ccccc1)c1cc(Br)ccc1O)NCCCN1CCOCC1 (centres undefined) do in these assays?
Gli-Sufu antag: 52.1; GAA850 FXN act: 0.0; SMARCA2 act: 1.1; H9c2 protect: -2.0; COUP-TFII inh: 16.5; GalR3 antag: -10.3; Gli antag conf: 19.3; SufuKO cytotox: 3.3; Wnt3a cs: -29.6

How did O=C(/C=C/c1cccc(Cl)c1)NCCc1ccccc1 do in these assays?
Gli-Sufu antag: -33.6; GAA850 FXN act: 3.2; SMARCA2 act: 3.0; H9c2 protect: -4.8; COUP-TFII inh: -23.1; GalR3 antag: -2.1

What do the screens show for `COCCCN=C1NN=C(c2cc(C)n(-c3ccccc3F)c2C)CS1`?
Gli-Sufu antag: 38.4; GAA850 FXN act: -2.1; SMARCA2 act: -0.3; H9c2 protect: -26.8; COUP-TFII inh: 4.5; GalR3 antag: -6.2

Results for CCC1(C)Cc2ccccc2-c2c1c(=O)n(Cc1ccccc1)c1nnnn21 (centres undefined) ?
Gli-Sufu antag: 75.0*; GAA850 FXN act: 0.5; SMARCA2 act: -1.5; H9c2 protect: -9.0; COUP-TFII inh: 4.2; GalR3 antag: 4.5; Gli antag conf: 27.6; SufuKO cytotox: 3.2; Wnt3a cs: -1.2
